Data taken from PubChem BioAssay.
Records with an inconclusive call do not appear.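 Rule for the calls: active = GFP signal above the screen-wide mean plus 3 SD, that is over about 124.5% of the solvent control; inconclusive = no reading because the compound's own fluorescence disturbed strain identification; inactive = the rest.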

Assay: modulators of AGP1-GFP expression in yeast TOR pathway, primary screen, cell-based, multiplex flow cytometry, S. cerevisiae (AID 1887);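 note: AGP1-GFP fusion strain of S. cerevisiae within a five-strain barcoded multiplex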
Settings: 3 h, at 10 µM, active compounds read high

GFP response, % of DMSO, inactive:
COCCCNc1nc2c([nH]1)c(=O)[nH]c(=O)n2C 114%
CC(C)Oc1ccc2c(=O)c(-c3ccccc3)coc2c1 94%
O=C(Nc1cccc(Oc2c(F)c(F)c(F)c(F)c2F)c1)N1C[C@@H]2C[C@@H](C1)c1cccc(=O)n1C2 101%
CCCCC[C@H](O)/C=C/C1=C(CCCCCCC(=O)O)C(=O)CC1 103%
CC(=O)OC[C@H]1O[C@@H](Sc2cccc3cccnc23)[C@H](OC(C)=O)[C@@H](OC(C)=O)[C@H]1OC(C)=O 94.6%
COc1cc(OC)cc(C(C)=O)c1 104%
Nc1ccc2nc(Cc3ccccc3)[nH]c2c1 89.4%
COc1ccc2c(c1)[N+](C)(C)C(C)(C)C=C2C 99.9%
COc1ccc(CCN(C)Cc2nc(Cc3ccc(OC)c(OC)c3)no2)cc1OC 108%
N=c1c[n+](N2CCOCC2)[n-]o1 96.2%
CCCc1cc(=O)[nH]c(=S)[nH]1 107%
COC(=O)c1ccccc1NC(=O)c1ccc(COc2ccc3c(c2)CCC3)cc1 94.8%
CC1(C)Cc2ccccc2-c2nc(-c3ccccc3)oc(=O)c21 112%
Cc1cc(=O)oc2c(CN(C)Cc3ccccc3)c(O)ccc12 96.2%
CC1=NN(c2ccccc2)C(=O)C1 111%
CCOc1ccc2ccccc2c1C(=O)N[C@@H]1C(=O)N2[C@@H]1SC(C)(C)[C@@H]2C(=O)O 97.5%
O=C1CC2(CCCC2)CC(=O)N1CCCCN1CCN(c2ncccn2)CC1 106%
Cc1ccc(C2=NOC(=O)/C2=C\C=C\c2ccccc2)cc1 73.5%
COc1ccc2c3c([nH]c2c1)C1(NCC3)C(=O)Nc2ccccc21 (configuration not stated) 101%
CC1(C)S[C@@H]2[C@H](NC(=O)Cc3ccccc3)C(=O)N2[C@H]1C(=O)O 119%
COc1cc2cc(C(=O)O)[nH]c2c(OC)c1OC 99.5%
Clc1cc(-c2ccc(/C=N/n3cnnc3)o2)ccc1Br 99.9%
